# Laboratory results reported in PubChem BioAssay (NCATS).
# Values joined by “and” are separate entries in the source; they are usually repeats but may differ in a detail not shown here. Equal entries are not always repeated. Results filed as inconclusive are left out. Entries that show only a call come without a potency. Some structures have more than one record in an assay (separate samples or runs), and their calls can disagree. Unmarked numbers belong to inactive results. Active and inactive are the calls of the source. Calls follow the shape of the dose curve; as a rule, active = well fitted cell-killing curve with a large enough effect; inconclusive = small, poorly fitted or top-dose-only effect; inactive = no such curve, though single readings can be large or run the other way. Peptide text beside a SMILES is read from it.
# Test: qHTS of pediatric cancer cell lines to identify multiple opportunities for drug repurposing: Primary screen for SK-N-MC cells (AID 1347093)
# Details: SK-N-MC viability, CellTiter-Glo luminescence, 48 h; series mostly up to 46 µM
# Text: Drug repurposing or repositioning has been offered as a strategy for drug development in oncology programs. This approach has special potential for childhood cancers and other rare or orphan diseases, where the expected return on new drug development has been a disincentive to pharmaceuticals.
# In this project we exploit the poly-pharmacology of drugs to discover new indications via phenotypic screening of a panel of 19 well-characterized cell lines derived from solid tumors seen in children and adolescents. The goal is to identify approved drugs with previously unrecognized anticancer properties that has the potential to reveal new mechanisms and biological processes involved in carcinogenesis or drug resistance. We employed a titration-based paradigm (quantitative high-throughput screening or qHTS), where all compounds were tested at multiple concentrations for their effect on cell viability. Concentration-response curves (CRCs) were derived directly from the primary screen, and both potency and efficacy values were used to identify compounds with robust bioactivity profiles. We screened the NIH Chemical Genomics Center (NCGC) Pharmaceutical Collection (NPC) and Mechanism Interrogation Plate (MIPE) small molecule collections of approved and investigational compounds against these cell lines; and measured metabolically active cells after 48 hours of compound treatment as a proxy for cell viability.
# Assay Submitter: Nathalia J. Martinez, National Center for Advancing Translational Sciences, National Institutes of Health, Rockville, MD, USA; email: natalia.martinez@nih.gov
# [1] Shen, M et al. Quantitative high-throughput phenotypic screening of pediatric cancer cell lines identifies multiple opportunities for drug repurposing. Oncotarget 2017 Dec 19;9(4):4758-4772. PMID 29435139.
# The cells were obtained from University of North Carolina (UNC), Pediatric Preclinical Testing Program (PPT), and Coriell Institute (CI).
# qHTS cell viability assay:
# Cells were assayed in growth media at a density of 500-1,000 cells/well. Five microliters of cells were dispensed into 1,536-well, white, solid-bottom, TC-treated plates (Greiner Bio One) using a multidrop dispenser and incubated at 37 degrees C, 5% CO2, under a humidified atmosphere for 5 hours. Twenty-three nanoliters of compounds and controls (neutral control DMSO or positive control bortezomib at final concentration of 2.3 µM) were subsequently transferred by Kalypsys pintool. For primary screens, the MIPE collection was tested at 11-point dilutions (final concentrations range from 0.78 nM to 46 µM) and the NPC collection at 8-point dilutions (final concentrations range from 0.59nM to 46 µM). Compounds tested in follow-up screens were assayed at 11-point dilutions. Cells were incubated for 48 hours, followed by addition of 3 uL of CellTiter-Glo (Promega). After a 15 min incubation at room temperature, samples were analyzed for luminescence intensity using a ViewLux High-throughput CCD imager equipped with clear filters.
# Potency is read from the fitted curve at half-maximal effect.
SMILES,Potency,"activity change, negative = cytotoxic"
Cc1ncc([N+](=O)[O-])n1CC(C)O (stereo not given),inactive,
Cc1ccc(NC(=O)c2ccc(CN3CCN(C)CC3)cc2)cc1Nc1nccc(-c2cccnc2)n1,inactive,
Cc1ccc(S(=O)(=O)NC(=O)NN2CC3CCCC3C2)cc1 (stereo not given),inactive,
Nc1nc(Cl)nc2c1ncn2[C@H]1C[C@H](O)[C@@H](CO)O1,18.7 µM (active),
C[C@]12CCC(=O)C=C1CC[C@@H]1[C@H]2[C@@H](O)C[C@@]2(C)[C@H]1CC[C@]2(O)C(=O)CO,inactive,
Nc1nc(N)c(N=O)c(OCC2CCCCC2)n1,3.32 µM (active),
C[Se]CCC(N)C(=O)O (stereo not given),54 µM (active),
CCN(CCO)CCCC(C)Nc1ccnc2cc(Cl)ccc12 (stereo not given),2.96 µM (active),-1.47% [at 4.84 µM]
Cc1cc(=O)oc2cc(O)ccc12,inactive,
CC1=C(C)C(=O)C(C(CCCCCC(=O)O)c2ccccc2)=C(C)C1=O (stereo not given),inactive,
CC(C)c1nc(CN(C)C(=O)N[C@H](C(=O)N[C@@H](Cc2ccccc2)C[C@H](O)[C@H](Cc2ccccc2)NC(=O)OCc2cncs2)C(C)C)cs1,10.5 µM (active),
CC(C)[C@H](N)C(=O)OCCOCn1cnc2c(=O)[nH]c(N)nc21,inactive,
CN1CCC(=C2c3ccccc3CCc3sccc32)CC1,29.6 µM (active),
O=P(O)(O)C(O)(Cn1ccnc1)P(=O)(O)O,inactive,
Clc1ccc2c(N3CCN(CCCN4CCN(c5ccnc6cc(Cl)ccc56)CC4)CC3)ccnc2c1,inactive,
CCOC(=O)c1c(C)n(C)c2ccc(O)cc12,inactive,
c1cnc2cc3c(cc2n1)C1CNCC3C1,4.69 µM (active),
CNC[C@@H](O)[C@@H](O)[C@H](O)[C@H](O)CO,23.5 µM (active),
O=c1c(O)c(-c2ccc(O)cc2O)oc2cc(O)cc(O)c12,inactive,
CC(=O)N1CCN(c2ccc(OC[C@H]3CO[C@](Cn4ccnc4)(c4ccc(Cl)cc4Cl)O3)cc2)CC1,23.5 µM (active),

SMILES,Potency,"activity change, negative = cytotoxic"
NC(=NCc1ccccc1)NC(=O)c1nc(Cl)c(N)nc1N,1.18 µM (active),
CCCOc1ccc2nc(NC(=O)OC)[nH]c2c1,0.0422 µM (active),
COc1c(O)cc2c(c1O)[C@@H]1O[C@H](CO)[C@@H](O)[C@H](O)[C@H]1OC2=O,inactive,
COCCCN1CCC(NC(=O)c2cc(Cl)c(N)c3c2OCC3)CC1,inactive,
CCC1=C(C)CN(C(=O)NCCc2ccc(S(=O)(=O)NC(=O)NC3CCC(C)CC3)cc2)C1=O (stereo not given),inactive,
Cc1c(C(=O)NN2CCCCC2)nn(-c2ccc(Cl)cc2Cl)c1-c1ccc(Cl)cc1,21.1 µM (active) and 7.43 µM (active),
COC(=O)[C@H](Cc1ccccc1)NC(=O)[C@@H](N)CC(=O)O (H-Asp-Phe-OMe),inactive,
CC(C)C[C@H](NC(=O)[C@H](Cc1ccccc1)NC(=O)c1cnccn1)B(O)O,0.006 µM (active),
C=CCc1cc(OC)c(O)c(C(=O)NCCO)c1,inactive,
COc1cc(Nc2c(C#N)cnc3cc(OCCCN4CCN(C)CC4)c(OC)cc23)c(Cl)cc1Cl,2.11 µM (active) and 1.87 µM (active),
COc1cc2nc(N3CCN(C(=O)C4CCCO4)CC3)nc(N)c2cc1OC (stereo not given),inactive,
CC(S)C(=O)NCC(=O)O (stereo not given),inactive,
COc1cc(C(C)=O)ccc1OCCCN1CCC(c2noc3cc(F)ccc23)CC1,inactive,
CNC[C@H](O)c1ccc(O)c(O)c1,inactive,
CC1(C)C(=O)N(CCN2CCC(C(=O)c3ccc(F)cc3)CC2)c2ccccc21,10.5 µM (active),
Cc1nc(Nc2ncc(C(=O)Nc3c(C)cccc3Cl)s2)cc(N2CCN(CCO)CC2)n1,18.7 µM (active) and 16.8 µM (active),
Nc1cccc2c1CN(C1CCC(=O)NC1=O)C2=O (stereo not given),inactive,
CC(C)[N+]1(C)[C@@H]2CC[C@H]1CC(OC(=O)C(CO)c1ccccc1)C2 (stereo not given in full),9.35 µM (active),
Cc1ccc(Nc2nccc(N(C)c3ccc4c(C)n(C)nc4c3)n2)cc1S(N)(=O)=O,8.41 µM (active) and 16.6 µM (active),
